PubChem BioAssay (Tox21)
Inconclusive results are not listed. The source made the active and inactive calls. Calls come from the whole dose curve; as a rule, active = well fitted cell-killing curve with a large enough effect in the repeat runs; inconclusive = weak or mixed curves, or effect the other way; inactive = no such curve, though single readings can be large or run the other way.

Assay: qHTS assay to identify small molecule antagonists of the vitamin D receptor (VDR) signaling pathway - cell viability counter screen (AID 743225); note: nearly all actives have a fitted effect of over 50% in size
Details: VDR-bla HEK293T viability, CellTiter-Glo luminescence, 16 h; series mostly up to 61 µM; viability change, negative = cytotoxic: at the top concentration
From the text: U.S. Tox21 Program National Center for Advancing Translational Sciences [NCATS] NIH Chemical Genomics Center [NCGC] U.S. Environmental Protection Agency [EPA] National Institutes of Environmental Health Sciences [NIEHS] National Toxicology Program [NTP] U.S. Food and Drug Administration [FDA] Tox21 Assay Overview: The vitamin D receptor (VDR), a member of nuclear hormone receptor superfamily, plays a critical role in calcium homeostasis and bone metabolism. It is also involved in cell differentiation and growth, and thrombogenicity. To identify the compounds that inhibit VDR signaling, the VDR-UAS-bla HEK 293T cell line (Invitrogen, Carlsbad, CA, USA) containing a beta-lactamase reporter gene under the control of an upstream activator sequence (UAS) was used to screen the Tox21 10K compound library. The cytotoxicity of the Tox21 compound library against the VDR-bla cell line was tested in parallel by measuring the cell viability using CellTiter-Glo assay (Promega, Madison, WI) in the same wells.
Tox21 Assay Protocol Summary: VDR-bla cells were dispensed at 2,000 cells/5 uL of assay medium per well into black wall/clear-bottom 1536-well plates using a Multidrop Combi (Thermo Fisher Scientific, Waltham, MA) dispenser. After the assay plates were incubated at a 37C and 5% CO2 for 4 h, 23 nL of compounds dissolved in DMSO, positive controls or DMSO only was transferred to the assay plate by a Pintool station (Kalypsys, San Diego, CA), followed by addition of 1 uL of 1-alpha, 25-Dihydroxy Vitamin D3 (3 nM, final concentration in the wells) using a Bioraptr Flying Reagent Dispenser (FRD) workstation (Beckman Coulter, Indianapolis, IN). The plates were incubated at 37C and 5% CO2 for 16 h, and then 1 uL of LiveBLAzerTM B/G FRET substrate was added using a Bioraptr FRD. The plates were incubated at room temperature for 2 h and fluorescence intensity was measured by an Envision plate reader (PerkinElmer, Shelton, CT). For cell viability readout that measures cytotoxicity, 3 ul/well of CellTiter-Glo reagent was added into the assay plates using a Bioraptr FRD. After 30 min incubation at room temperature, the luminescence intensity in the plates was measured using a ViewLux plate reader (PerkinElmer).
% is set by controls: 0 for no effect and ±100 for the full control effect; potency is the fitted concentration of half-maximal effect.

| SMILES | viability change, negative = cytotoxic | Potency |
| --- | --- | --- |
| O=S(=O)(Cl)c1ccccc1 | 13.4% [at 78.8 µM] (inactive) |  |
| C=COC(C)=O | 3.77% [at 78.8 µM] (inactive) |  |
| CCOP(=S)(OCC)SCn1nnc2ccccc2c1=O |  | 49 µM (active) |
| CC/C(=N\OC/C=C/Cl)C1=C(O)CC(C2CCOCC2)CC1=O (stereo not given) | 18.5% (inactive) |  |
| O=S1(=O)OC(c2cc(Br)c(O)c(Br)c2)(c2cc(Br)c(O)c(Br)c2)c2ccccc21 | -4.43% (inactive) |  |
| C[C@]12CC[C@H]3[C@@H](CCC4=CC(=O)CC[C@@H]43)[C@@H]1CC[C@@H]2OC(=O)CCC1CCCCC1 | 0.218% (inactive) |  |
| COCC(C)N(C(=O)CCl)c1c(C)csc1C (stereo not given) | -9.85% (inactive) |  |
| CN1C(=O)C(O)N=C(c2ccccc2)c2cc(Cl)ccc21 (stereo not given) | 9.58% [at 78.8 µM] (inactive) |  |
| c1ccc(CN2CCNCC2)cc1 | -1.46% [at 216 µM] (inactive) |  |
| CC1C(=O)C[C@]2(C(C)C)C[C@H]12 (stereo not given in full) | 4.37% (inactive) |  |
| Clc1ccc(C2(Cn3cncn3)CC(Br)CO2)c(Cl)c1 (stereo not given) | -8.57% (inactive) |  |
| C=CC(=O)OC | 10.1% [at 78.8 µM] (inactive) |  |
| CC(=O)C(C)(C)C | -19.1% [at 78.8 µM] (inactive) |  |
| c1ccoc1 | 0.113% (inactive) |  |
| C/C=C/C=O | -2.79% (inactive) |  |
| CCC(Br)(CC)C(=O)NC(N)=O | -0.826% (inactive) |  |
| O=C1NCN(c2ccccc2)C12CCN(CCCOc1ccc(F)cc1)CC2 | 2.04% (inactive) |  |
| CCC(Cl)CCl (stereo not given) | -16% [at 78.8 µM] (inactive) |  |
| COc1ccc(-c2ccccc2)cc1NNC(=O)OC(C)C |  | 51 µM (active) |
| CCOP(=S)(Oc1ccc([N+](=O)[O-])cc1)c1ccccc1 (stereo not given) | -6.2% (inactive) |  |

| SMILES | viability change, negative = cytotoxic | Potency |
| --- | --- | --- |
| Cc1cc(=O)[nH]o1 | 10.9% [at 78.8 µM] (inactive) |  |
| COc1cc(Cl)c(OC)cc1Cl | 1.66% (inactive) |  |
| CN1C(=O)NC(=O)C(C)(C2=CCCCC2)C1=O (stereo not given) | 4.71% (inactive) |  |
| O=Cc1ccc(Cl)cc1Cl | -5.79% [at 78.8 µM] (inactive) |  |
| CCOP(O)OCC | 15.2% (inactive) |  |
| Cc1c(F)c(F)c(COC(=O)C2C(/C=C(\Cl)C(F)(F)F)C2(C)C)c(F)c1F (stereo not given) | 0.528% (inactive) |  |
| BrCCCCBr | 10.3% (inactive) |  |
| O=S1OC[C@@H]2[C@H](CO1)[C@]1(Cl)C(Cl)=C(Cl)[C@@]2(Cl)C1(Cl)Cl (stereo not given in full) | -12.2% (inactive) |  |
| O=C1C(=O)c2cccc3cccc1c23 | 0.545% (inactive) |  |
| C=CC(=O)OCC(C)O (stereo not given) | 19% [at 78.8 µM] (inactive) |  |
| C=CCOC(C)=O | 9.59% (inactive) |  |
| NCCCNCCCN |  | 49.7 µM (active) |
| O=C(CBr)Nc1ccc(Cl)cc1C(=O)c1ccccc1F | 7.84% (inactive) |  |
| COP(=S)(Oc1cc(Cl)c(Br)cc1Cl)c1ccccc1 (stereo not given) | -25.9% (inactive) |  |
| CCCCCCC#N | -23.4% (inactive) |  |
| NNC(=O)c1cccnc1 | 15.2% [at 78.8 µM] (inactive) |  |
| Cc1ccccc1CCl | 6.38% (inactive) |  |
| CCOc1ccc(C(C)(C)COCc2cccc(Oc3ccccc3)c2)cc1 | 14% (inactive) |  |
| CO[C@@H]1[C@H](OC(=O)NC(=O)CCl)CC[C@]2(CO2)[C@H]1[C@@]1(C)O[C@@H]1CC=C(C)C | 4.39% [at 28.5 µM] (inactive) |  |
| COC(=O)C(C)N(C(=O)Cc1ccccc1)c1c(C)cccc1C (stereo not given) | -19.3% (inactive) |  |
